Test results reported in PubChem BioAssay (EPA / NIEHS).
Inconclusive results are not listed. Activity calls are given as the source filed them. Rule for the calls, unless noted: active = hit-call score of the fitted dose curve at least 0.9, where 1 is the maximum; inactive = score below 0.9.

experiment: IUF_NPC2b_neuronal_migration_120hr: Leibniz Research Institute for Environmental Medicine (IUF) 120-hour Neural Progenitor Cell Migration Assay for Neuron Migration (NPC2b) (AID 2284300)
In short: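 Read-out is mean distance from sphere edge to each TUBB3-positive neuron at 120 h, expressed relative to radial glia migration distance and to DMSO baseline. Single 0.3 mm human NPC spheres differentiated on laminin under continuous compound exposure.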

SMILES	outcome	AC50
C[n+]1ccc(-c2cc[n+](C)cc2)cc1	inactive	
C/C(=C/C=C/[C@@H](C)C(=O)O)[C@H]1CN[C@H](C(=O)O)[C@H]1CC(=O)O	inactive	
CP(=O)(O)CCC(N)C(=O)O (configuration not stated)	inactive	
[O-][Cl+3]([O-])([O-])O	inactive	
CCOP(=S)(OCC)SCS(=O)C(C)(C)C (configuration not stated)	inactive	
C[n+]1ccc(-c2ccccc2)cc1	inactive	
Cn1nc(C(F)(F)F)c(CS(=O)(=O)C2=NOC(C)(C)C2)c1OC(F)F	inactive	
CC1(C)C(C=C(Cl)c2ccc(Cl)cc2)C1C(=O)OC(C#N)c1ccc(F)c(Oc2ccccc2)c1 (configuration not stated)	inactive	
CCOP(=O)(Oc1cnc(C(C)(C)C)nc1)OC(C)C (configuration not stated)	inactive	
CC1(C)[C@H](C=C(Cl)Cl)[C@H]1C(=O)OCc1c(F)c(F)cc(F)c1F	inactive	
CC(=O)[O-].CC(=O)[O-].O.O.O.[Pb+2]	inactive	
CC1(C)C(C=C(Cl)Cl)C1C(=O)O[C@H](C#N)c1cccc(Oc2ccccc2)c1 (some centres not stated)	inactive	
CCOP(=O)(OCC)OC(Cl)C(Cl)(Cl)Cl (configuration not stated)	inactive	
CCOP(=O)(OCC)SCSC(C)(C)C	inactive	
CC1(C)[C@@H](C=C(Cl)Cl)[C@@H]1C(=O)O[C@@H](C#N)c1ccc(F)c(Oc2ccccc2)c1	inactive	
COP(=O)(OC)SCN1C(=O)c2ccccc2C1=O	inactive	
CC(=O)[O-].[Tl+]		33 µM (active)

experiment: IUF_NPC3_neuronal_differentiation_120hr: Leibniz Research Institute for Environmental Medicine (IUF) 120-hour Neuronal Differentiation Assay (NPC3) (AID 2284301)
In short: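 Human fetal (GW 16-19) neural progenitor spheres (0.3 mm) plated on poly-D-lysine/laminin in N2 differentiation medium, exposed 120 h at 37C with half-medium renewal day 3; 7 concentrations. TUBB3+ cells as % of Hoechst nuclei, CNN-identified; DMSO baseline.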

SMILES	outcome	AC50
C[n+]1ccc(-c2cc[n+](C)cc2)cc1	inactive	
C/C(=C/C=C/[C@@H](C)C(=O)O)[C@H]1CN[C@H](C(=O)O)[C@H]1CC(=O)O	inactive	
CP(=O)(O)CCC(N)C(=O)O (configuration not stated)	inactive	
[O-][Cl+3]([O-])([O-])O	inactive	
CCOP(=S)(OCC)SCS(=O)C(C)(C)C (configuration not stated)	inactive	
C[n+]1ccc(-c2ccccc2)cc1	inactive	
Cn1nc(C(F)(F)F)c(CS(=O)(=O)C2=NOC(C)(C)C2)c1OC(F)F		9.95 µM (active)
CC1(C)C(C=C(Cl)c2ccc(Cl)cc2)C1C(=O)OC(C#N)c1ccc(F)c(Oc2ccccc2)c1 (configuration not stated)	inactive	
CCOP(=O)(Oc1cnc(C(C)(C)C)nc1)OC(C)C (configuration not stated)	inactive	
CC1(C)[C@H](C=C(Cl)Cl)[C@H]1C(=O)OCc1c(F)c(F)cc(F)c1F	inactive	
CC(=O)[O-].CC(=O)[O-].O.O.O.[Pb+2]	inactive	
CC1(C)C(C=C(Cl)Cl)C1C(=O)O[C@H](C#N)c1cccc(Oc2ccccc2)c1 (some centres not stated)		0.851 µM (active)
CCOP(=O)(OCC)OC(Cl)C(Cl)(Cl)Cl (configuration not stated)	inactive	
CCOP(=O)(OCC)SCSC(C)(C)C	inactive	
CC1(C)[C@@H](C=C(Cl)Cl)[C@@H]1C(=O)O[C@@H](C#N)c1ccc(F)c(Oc2ccccc2)c1	inactive	
COP(=O)(OC)SCN1C(=O)c2ccccc2C1=O	inactive	
CC(=O)[O-].[Tl+]		50.1 µM (active)

experiment: IUF_NPC4_neurite_length_120hr: Leibniz Research Institute for Environmental Medicine (IUF) 120-hour Neuronal Morphology Assay for Neurite Length (NPC4) (AID 2284302)
In short: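 Human fetal neural progenitor spheres (0.3 mm) plated on poly-D-lysine/laminin in N2 differentiation medium, exposed from day 0 for 120 h with half-medium refresh at day 3, 37C. Mean neurite length (um) of TUBB3-positive neurons from skeletonized immunostaining images; DMSO ≤0.1%.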

SMILES	outcome	AC50
C[n+]1ccc(-c2cc[n+](C)cc2)cc1	inactive	
C/C(=C/C=C/[C@@H](C)C(=O)O)[C@H]1CN[C@H](C(=O)O)[C@H]1CC(=O)O		0.0406 µM (active)
CP(=O)(O)CCC(N)C(=O)O (configuration not stated)	inactive	
[O-][Cl+3]([O-])([O-])O	inactive	
CCOP(=S)(OCC)SCS(=O)C(C)(C)C (configuration not stated)	inactive	
C[n+]1ccc(-c2ccccc2)cc1	inactive	
Cn1nc(C(F)(F)F)c(CS(=O)(=O)C2=NOC(C)(C)C2)c1OC(F)F		42.3 µM (active)
CC1(C)C(C=C(Cl)c2ccc(Cl)cc2)C1C(=O)OC(C#N)c1ccc(F)c(Oc2ccccc2)c1 (configuration not stated)	inactive	
CCOP(=O)(Oc1cnc(C(C)(C)C)nc1)OC(C)C (configuration not stated)	inactive	
CC1(C)[C@H](C=C(Cl)Cl)[C@H]1C(=O)OCc1c(F)c(F)cc(F)c1F	inactive	
CC(=O)[O-].CC(=O)[O-].O.O.O.[Pb+2]	inactive	
CC1(C)C(C=C(Cl)Cl)C1C(=O)O[C@H](C#N)c1cccc(Oc2ccccc2)c1 (some centres not stated)	inactive	
CCOP(=O)(OCC)OC(Cl)C(Cl)(Cl)Cl (configuration not stated)	inactive	
CCOP(=O)(OCC)SCSC(C)(C)C	inactive	
CC1(C)[C@@H](C=C(Cl)Cl)[C@@H]1C(=O)O[C@@H](C#N)c1ccc(F)c(Oc2ccccc2)c1	inactive	
COP(=O)(OC)SCN1C(=O)c2ccccc2C1=O	inactive	
CC(=O)[O-].[Tl+]		34.6 µM (active)

experiment: IUF_NPC4_neurite_area_120hr: Leibniz Research Institute for Environmental Medicine (IUF) 120-hour Neuronal Morphology Assay for Neurite Area (NPC4) (AID 2284305; active = hit-call score of the fitted dose curve at least 0.9, where 1 is the maximum)
In short: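 Human fetal neural progenitor spheres (0.3 mm) plated on poly-D-lysine/laminin in N2 differentiation medium, exposed 120 h (7 concentrations, DMSO ≤0.1%, half-medium refresh day 3). Fixed, TUBB3 immunostained; mean neurite area per neuron by Omnisphero skeletonization.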

SMILES	outcome	AC50
C[n+]1ccc(-c2cc[n+](C)cc2)cc1	inactive	
CP(=O)(O)CCC(N)C(=O)O (configuration not stated)	inactive	
[O-][Cl+3]([O-])([O-])O	inactive	
CCOP(=S)(OCC)SCS(=O)C(C)(C)C (configuration not stated)	inactive	
C[n+]1ccc(-c2ccccc2)cc1	inactive	
Cn1nc(C(F)(F)F)c(CS(=O)(=O)C2=NOC(C)(C)C2)c1OC(F)F		50.1 µM (active)
CCOP(=O)(Oc1cnc(C(C)(C)C)nc1)OC(C)C (configuration not stated)	inactive	
CC1(C)C(C=C(Cl)Cl)C1C(=O)O[C@H](C#N)c1cccc(Oc2ccccc2)c1 (some centres not stated)	inactive	
CCOP(=O)(OCC)OC(Cl)C(Cl)(Cl)Cl (configuration not stated)	inactive	
COP(=O)(OC)SCN1C(=O)c2ccccc2C1=O	inactive	
CC(=O)[O-].[Tl+]		30.9 µM (active)
